Reference: PubChem BioAssay
Active and inactive are the calls of the source. The rule behind the calls is not given here.

molecular target: Pantothenate synthetase (Mycobacterium tuberculosis (strain ATCC 25618 / H37Rv)) (UniProt P9WIL5); test: Recombinant Mtb pantothenate synthetase (PanC) inhibitors, coupled enzyme, confirmatory (AID 375); conditions: coupled enzyme assay; at 10 µM, active compounds read high;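 note: 0% = full reaction with vehicle and 100% = no enzyme background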
Sequence (P9WIL5 whole entry, looked up): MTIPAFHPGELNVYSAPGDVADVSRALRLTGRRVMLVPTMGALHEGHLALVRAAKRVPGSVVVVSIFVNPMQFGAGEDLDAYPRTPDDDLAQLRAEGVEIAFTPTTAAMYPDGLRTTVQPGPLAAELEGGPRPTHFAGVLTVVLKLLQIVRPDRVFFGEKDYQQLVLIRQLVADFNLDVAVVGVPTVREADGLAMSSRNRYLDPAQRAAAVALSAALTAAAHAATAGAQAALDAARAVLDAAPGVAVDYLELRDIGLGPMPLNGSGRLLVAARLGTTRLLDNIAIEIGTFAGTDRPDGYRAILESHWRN

Row | SMILES | inhibition
1 | Cc1ccc(CSc2nc3c(c(=O)[nH]2)CCC3)cc1 | 1% (inactive)
2 | Cc1cc(=O)n2[nH]c(COc3ccccc3)nc2n1 | 6% (inactive)
3 | NC(=O)c1ccccc1NC(=O)CN1CCOCC1 | 6% (inactive)
4 | Nc1sccc1C(=O)c1ccccc1 | 4% (inactive)
5 | COc1cccc(N(C(C)=O)c2nc(C)cc(C)c2C#N)c1 | 0% (inactive)
6 | CCCOc1ccc(-c2nnn(CC(=O)Nc3cccc(C(=O)OC)c3)n2)cc1 | 7% (inactive)
7 | COc1ccc(Oc2c(C)oc3cc(OC(=O)N4CCOCC4)ccc3c2=O)cc1 | 3% (inactive)
8 | COc1cccc(NC(=O)CC2SC(=Nc3ccccc3)NC2=O)c1 (stereo not given) | 0% (inactive)
9 | COc1ccc(-c2nc(CSCC(=O)N3CCN(c4cccc(C)c4)C(C)C3)c(C)o2)cc1OC (stereo not given) | 0% (inactive)
10 | CC1Cc2ccccc2N1S(=O)(=O)c1cccc(C(=O)OCC(=O)NC2CCS(=O)(=O)C2)c1 (stereo not given) | 0% (inactive)
11 | Fc1ccccc1-c1nc(NCCCN2CCOCC2)c2ccccc2n1 | 0% (inactive)
12 | CC(C)CN1C(=O)c2ccc(C(=O)Nc3nccs3)cc2C1=O | 0% (inactive)
13 | Cn1c(=O)c(NC(=O)c2ccccc2)c2n(c1=S)CCCCC2 | 0% (inactive)
14 | Cc1ccc2nc(SC(C)C(=O)N3CCCC3)[nH]c2c1 (stereo not given) | 2% (inactive)
15 | COc1ccc(-c2cc(C(F)(F)F)n3nc(C(=O)N4CCOCC4)nc3n2)cc1 | 8% (inactive)
16 | CCNS(=O)(=O)c1ccc(S(=O)(=O)N(Cc2ccccn2)C2CCCCC2)cc1 | 1% (inactive)
17 | Cc1ccccc1-n1c(=O)cc(NCc2ccc3c(c2)OCO3)[nH]c1=O | 2% (inactive)
18 | Cc1cc(NC(=O)CSc2nc(C3CC3)nc3sc4c(c23)CCC(C)C4)no1 (stereo not given) | 6% (inactive)
19 | Cc1ccc(-n2ncc3c(N4CCN(c5ccc(F)cc5)CC4)ncnc32)c(C)c1 | 6% (inactive)
20 | CCOc1ccc(-c2nnc(N(CC)C(=O)C3CCC3)s2)cc1 | 11% (inactive)

Row | SMILES | inhibition
21 | CCOC(=O)C(C)On1c(SC(C)C(=O)OCC)nc2ccccc2c1=O (stereo not given) | 0% (inactive)
22 | Cn1cnc2cc(NC(=O)c3ccc(Cl)cc3)ccc21 | 0% (inactive)
23 | Cc1nc(NC2=NCN(CC3CCCO3)CN2)nc2ccccc12 (stereo not given) | 0% (inactive)
24 | CCOC(=O)CC12CN3CN(C1)CC(CC(=O)OCC)(C3)C2=O | 1% (inactive)
25 | COc1ccc(C(=O)Oc2c(CN3CCOCC3)cc(Cl)c3cccnc23)cc1OC | 0% (inactive)
26 | Cc1cc(O)c(-c2cc(C(=O)Nc3ccc(S(=O)(=O)N4CCOCC4)cc3)[nH]n2)cc1C | 0% (inactive)
27 | COCCN(C(=O)Cn1nnc2ccccc21)C(C(=O)NC1CCCC1)c1cc(OC)ccc1OC (stereo not given) | 6% (inactive)
28 | C=CCN1C(=O)C2(c3ccccc31)C1CCCC=C1C(C#N)=C(N)C2(C#N)C#N (stereo not given) | 0% (inactive)
29 | O=C(Cn1ncc2c1-c1ccccc1OC2)N1CCc2ccccc21 | 0% (inactive)
30 | CC(C)n1nnnc1SCC(=O)Nc1ccccc1N1CCOCC1 | 1% (inactive)
31 | CC(=O)N1CCN(Cc2ccc(Br)s2)CC1 | 0% (inactive)
32 | CC1CC(C)CN(c2ncnc3c2cnn3-c2ccc(Cl)cc2)C1 (stereo not given) | 1% (inactive)
33 | O=C(Cn1c(=O)sc2ccccc21)NCCOc1ccccc1F | 0% (inactive)
34 | CCCn1c(SCC(=O)Nc2ccccc2C(=O)OCC)nc2c1c(=O)n(C)c(=O)n2C | 0% (inactive)
35 | CCOc1ccc2ccccc2c1/C=N/n1cncn1 | 0% (inactive)
36 | Cc1ccc(O)c(C(CC(=O)N2CCCC2)c2ccccc2)c1 (stereo not given) | 0% (inactive)
37 | CCOC(=O)c1c(C(F)(F)C(F)(F)C(F)(F)C(F)(F)F)n[nH]c1C | 8% (inactive)
38 | CCOC(=O)c1ccccc1NC(=O)N1CCn2c(C)ccc2C1CC (stereo not given) | 2% (inactive)
39 | Cc1cc(C)nc(SCC(=O)Nc2ccc(S(=O)(=O)Nc3nccs3)cc2)n1 | 0% (inactive)
40 | CCOC(=O)Nc1nnc(-c2ccccc2OC)s1 | 0% (inactive)
